From PubChem BioAssay (NCI) come the findings set out here.

Assay [1] in a line: NCI Yeast Anticancer Drug Screen. Data for the rad50 strain (AID 155).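 Further: 0% = growth of vehicle-only cultures of the same strain.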 As to conditions: S. cerevisiae rad50 strain growth inhibition, stronger effect = higher value. Summed up:
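DNA repair mutant yeast, compound exposure, growth read-out; inhibition is taken relative to vehicle.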

The nature of assay [2]: NCI Yeast Anticancer Drug Screen. Data for the mec2-1 strain (AID 157). To be noted: S. cerevisiae mec2-1 strain, stronger effect = higher value. Summed up: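 Cells of the genetically defined mec2-1 yeast strain are incubated with test compound. Inhibition of growth is calculated against vehicle-treated controls.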
Assay [3] can be described thus: NCI Yeast Anticancer Drug Screen. Data for the sgs1 mgt1 strain (AID 161).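 Further: 0% = growth of cultures given vehicle only.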 To be noted: S. cerevisiae sgs1 mgt1 strain, stronger effect = higher value. The procedure, abridged:
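Genetically altered yeast, compound exposure, growth inhibition relative to vehicle.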

Assay [4] in a line: NCI Yeast Anticancer Drug Screen. Data for the cln2 rad14 strain (AID 165).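 Further: 0% = growth equal to vehicle treated cultures.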 As to conditions: S. cerevisiae cln2 rad14 strain, stronger effect = higher value. The procedure, abridged:
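The screen exposed genetically defined yeast (cln2 rad14) to test compounds and scored growth inhibition relative to vehicle-treated controls.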

Assay [5] is described as follows: NCI Yeast Anticancer Drug Screen. Data for the bub3 strain (AID 167). To be noted: S. cerevisiae bub3 mutant strain, stronger effect = higher value. The procedure, abridged: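 In this screen, a yeast mutant lacking normal mitotic checkpoint function is challenged with compound. Relative growth versus vehicle gives the inhibition value.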
Assay [6] can be described thus: NCI Yeast Anticancer Drug Screen. Data for the mlh1 rad18 strain (AID 175). As to conditions: S. cerevisiae mlh1 rad18 strain growth inhibition, stronger effect = higher value. Summed up:
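Compound-treated yeast growth, normalised to vehicle controls. Strain bears defined DNA repair mutations.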

[7] abbreviates: at 5.0 µM (retest, dose inferred, filed as 0.5).
The mark [8] stands for this setting: at 50.0 µM (retest, dose inferred, filed as 5.0).

This is part of a sample that, as a whole, favours compounds with a hit. Of some 79,000 tested, about 15% had one in any assay. Unmarked numbers belong to inactive results. Active and inactive are the calls of the source. No stated cut-off is given here; in the data, active means growth inhibition above about 70%; inactive means the rest.

`Cn1c(=S)c2[nH]c(SC3CCCCC3)nc2n(C)c1=O`: the growth inhibition was 46% in assay [1] (setting [7]); 68% in assay [1] (setting [8]); 94.8% (active) in assay [1] (at 50.0 µM); 42% in assay [2] (setting [7]); 61% in assay [2] (setting [8]); 99.5% (active) in assay [2] (at 50.0 µM). The growth inhibition is 41% in assay [3] (setting [7]); -20% in assay [3] (setting [8]); 99.2% (active) in assay [3] (at 50.0 µM); 27% in assay [4] (setting [7]); 34% in assay [4] (setting [8]); 52.5% in assay [4] (at 50.0 µM). Also, the growth inhibition is 52% in assay [5] (setting [7]); 63% in assay [5] (setting [8]); 98.2% (active) in assay [5] (at 50.0 µM); 23% in assay [6] (setting [7]); 62% in assay [6] (setting [8]); 98.8% (active) in assay [6] (at 50.0 µM).
`COC(=O)C1=C(C(=O)OC)C2(C)OC1C(=O)C21CC1` (stereo not given): the growth inhibition in assay [1] (setting [7]) was 15%; in assay [1] (setting [8]), 85% (active); in assay [1] (at 50.0 µM) it was 88.3% (active); in assay [2] (setting [7]) it was 18%; in assay [2] (setting [8]) it was 94% (active); in assay [2] (at 50.0 µM), 84.6% (active). Also, the growth inhibition is 23% in assay [3] (setting [7]); 94% (active) in assay [3] (setting [8]); 86.8% (active) in assay [3] (at 50.0 µM); 6% in assay [4] (setting [7]); 70% (active) in assay [4] (setting [8]); 76.2% (active) in assay [4] (at 50.0 µM). Besides, the growth inhibition in assay [5] (setting [7]) was 20%; in assay [5] (setting [8]), 91% (active); in assay [5] (at 50.0 µM), 93.6% (active); in assay [6] (setting [7]), 18%; in assay [6] (setting [8]), 94% (active); in assay [6] (at 50.0 µM) it was 94.5% (active).
On to `COC(=O)C(=[N+]=[N-])C(=O)c1ccc(Cl)cc1`, for which the growth inhibition in assay [1] (setting [7]) is 2%; in assay [1] (setting [8]), 30%; in assay [1] (at 50.0 µM), 81% (active); in assay [2] (setting [7]), 2%; in assay [2] (setting [8]), 13%; in assay [2] (at 50.0 µM), 96.2% (active). For the same compound, the growth inhibition is 2% in assay [3] (setting [7]); 40% in assay [3] (setting [8]); 50.7% in assay [3] (at 50.0 µM); 0% in assay [4] (setting [7]); 19% in assay [4] (setting [8]); 44.4% in assay [4] (at 50.0 µM). Moreover, the growth inhibition in assay [5] (setting [7]) is -14%; in assay [5] (setting [8]), -14%; in assay [5] (at 50.0 µM) it was 28.9%; in assay [6] (setting [7]), -3%; in assay [6] (setting [8]), 18%; in assay [6] (at 50.0 µM), 40.5%.
As for `CC(=O)N1C/C(=C\c2ccccc2)C(=O)/C(=C/c2ccccc2)C1`, the growth inhibition in assay [1] (setting [7]) was 60%; in assay [1] (setting [8]), 87% (active); in assay [1] (at 50.0 µM), 84.9% (active); in assay [2] (setting [7]), 47%; in assay [2] (setting [8]), 92% (active); in assay [2] (at 50.0 µM), 82.7% (active). Also, the growth inhibition was 46% in assay [3] (setting [7]); 98% (active) in assay [3] (setting [8]); 79.5% (active) in assay [3] (at 50.0 µM); 35% in assay [4] (setting [7]); 88% (active) in assay [4] (setting [8]); 67.5% in assay [4] (at 50.0 µM). In addition, the growth inhibition was 47% in assay [5] (setting [7]); 91% (active) in assay [5] (setting [8]); 87.8% (active) in assay [5] (at 50.0 µM); 62% in assay [6] (setting [7]); 96% (active) in assay [6] (setting [8]); 78.9% (active) in assay [6] (at 50.0 µM).
On to `O=C1C=C(Cl)C(=O)C2=C1CCCC2`, for which the growth inhibition in assay [1] (setting [7]) was 10%; in assay [1] (setting [8]), 89% (active); in assay [1] (at 50.0 µM), 95.2% (active); in assay [2] (setting [7]) it was 11%; in assay [2] (setting [8]), 98% (active); in assay [2] (at 50.0 µM), 70.8% (active). Further, the growth inhibition in assay [3] (setting [7]) was 8%; in assay [3] (setting [8]) it was 98% (active); in assay [3] (at 50.0 µM), 61.1%; in assay [4] (setting [7]), -1%; in assay [4] (setting [8]) it was 48%; in assay [4] (at 50.0 µM) it was 59.2%. Further, the growth inhibition was 1% in assay [5] (setting [7]); 98% (active) in assay [5] (setting [8]); 99.2% (active) in assay [5] (at 50.0 µM); 20% in assay [6] (setting [7]); 98% (active) in assay [6] (setting [8]); 93.9% (active) in assay [6] (at 50.0 µM).
With `CC1/C=C/C=C/CC/C=C/C=C/C=C/C=C/C(OC2OC(C)C(O)C(N)C2O)CC2OC(CC(O)C(O)CCC(O)CC(O)CC(O)CC(=O)OC(C)C(C)C1O)CC(O)C2C(=O)O` (stereo not given), the growth inhibition in assay [1] (setting [7]) was 98% (active); in assay [1] (setting [8]), 100% (active); in assay [1] (at 50.0 µM) it was 99.3% (active); in assay [2] (setting [7]), 96% (active); in assay [2] (setting [8]), 100% (active); in assay [2] (at 50.0 µM), 99.3% (active). Moreover, the growth inhibition is 56% in assay [3] (setting [7]); 100% (active) in assay [3] (setting [8]); 99.2% (active) in assay [3] (at 50.0 µM); 93% (active) in assay [4] (setting [7]); 100% (active) in assay [4] (setting [8]); 99.1% (active) in assay [4] (at 50.0 µM). For the same compound, the growth inhibition in assay [5] (setting [7]) is 99% (active); in assay [5] (setting [8]), 100% (active); in assay [5] (at 50.0 µM), 99.2% (active); in assay [6] (setting [7]), 97% (active); in assay [6] (setting [8]), 99% (active); in assay [6] (at 50.0 µM), 98.5% (active).
`CCOC1(c2ccccc2)c2ccccc2S(=O)(=O)N1C` (stereo not given): the growth inhibition in assay [1] (setting [7]) was -3%; in assay [1] (setting [8]), 4%; in assay [1] (at 50.0 µM) it was 11.1%; in assay [2] (setting [7]), -4%; in assay [2] (setting [8]), 16%; in assay [2] (at 50.0 µM), 0.95%. The growth inhibition in assay [3] (setting [7]) was 14%; in assay [3] (setting [8]), 33%; in assay [3] (at 50.0 µM), 11.2%; in assay [4] (setting [7]), 6%; in assay [4] (setting [8]), 12%; in assay [4] (at 50.0 µM), 56.9%. For the same compound, the growth inhibition is 1% in assay [5] (setting [7]); 10% in assay [5] (setting [8]); 40.8% in assay [5] (at 50.0 µM); 18% in assay [6] (setting [7]); 11% in assay [6] (setting [8]); 9% in assay [6] (at 50.0 µM).
`Nc1cccc2c(O)cccc12`: the growth inhibition in assay [1] (setting [7]) was -1%; in assay [1] (setting [8]), 21%; in assay [1] (at 50.0 µM), 21.6%; in assay [2] (setting [7]) it was 3%; in assay [2] (setting [8]), 18%; in assay [2] (at 50.0 µM), 9.3%. For the same compound, the growth inhibition in assay [3] (setting [7]) is -1%; in assay [3] (setting [8]) it was 15%; in assay [3] (at 50.0 µM), 20.8%; in assay [4] (setting [7]), 2%; in assay [4] (setting [8]) it was 12%; in assay [4] (at 50.0 µM), 44.2%. For the same compound, the growth inhibition in assay [5] (setting [7]) is 2%; in assay [5] (setting [8]) it was 15%; in assay [5] (at 50.0 µM) it was 8.55%; in assay [6] (setting [7]), -2%; in assay [6] (setting [8]), 28%; in assay [6] (at 50.0 µM) it was 50.2%.
Consider `O=C1CCC(Cc2ccc(I)cc2)C(=O)N1` (stereo not given), for which the growth inhibition in assay [1] (setting [7]) was -5%; in assay [1] (setting [8]), 3%; in assay [1] (at 50.0 µM), -2.9%; in assay [2] (setting [7]), 1%; in assay [2] (setting [8]) it was 6%; in assay [2] (at 50.0 µM), -12.7%. For the same compound, the growth inhibition is -11% in assay [3] (setting [7]); 68% in assay [3] (setting [8]); 66.3% in assay [3] (at 50.0 µM); -5% in assay [4] (setting [7]); 7% in assay [4] (setting [8]); -63.8% in assay [4] (at 50.0 µM). For the same compound, the growth inhibition in assay [5] (setting [7]) was -6%; in assay [5] (setting [8]), -5%; in assay [5] (at 50.0 µM), -54.2%; in assay [6] (setting [7]) it was -6%; in assay [6] (setting [8]), 1%; in assay [6] (at 50.0 µM), -4.6%.
Turning to `CCOC(=O)C(=Cc1ccccc1)C(=O)OCC`, the growth inhibition in assay [1] (setting [7]) was 20%; in assay [1] (setting [8]), 92% (active); in assay [1] (at 50.0 µM), 73% (active); in assay [2] (setting [7]) it was 20%; in assay [2] (setting [8]), 91% (active); in assay [2] (at 50.0 µM), 88.8% (active). Further, the growth inhibition was 9% in assay [3] (setting [7]); 92% (active) in assay [3] (setting [8]); 92.6% (active) in assay [3] (at 50.0 µM); 13% in assay [4] (setting [7]); 78% (active) in assay [4] (setting [8]); 69.5% in assay [4] (at 50.0 µM). For the same compound, the growth inhibition was 48% in assay [5] (setting [7]); 94% (active) in assay [5] (setting [8]); 92.2% (active) in assay [5] (at 50.0 µM); 12% in assay [6] (setting [7]); 94% (active) in assay [6] (setting [8]); 93.3% (active) in assay [6] (at 50.0 µM).
